Among the test systems are HCT-15 colon; HT29 colon; SNB-75 CNS; SNB-19 CNS; U251 CNS; PC-3 prostate; SK-MEL-5 melanoma; UACC-62 melanoma; LOX IMVI melanoma; SK-MEL-28 melanoma; SK-MEL-2 melanoma; EKVX NSCLC; SN12C renal; UO-31 renal; TK-10 renal; ACHN renal; CAKI-1 renal; A498 renal; CCRF-CEM leukemia; MOLT-4 leukemia.
Assay in all cases: NCI-60 one-dose screen, 48 h (100 = growth as untreated, 0 = no growth, -100 = all killed)
What all share (conditions): 10 µM unless noted

About 83,000 compounds went through this panel and 20% of them were active in at least one assay; those are over-represented in the sample as a whole.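 For each line, cells grew in 96-well plates with the test compound present at a single concentration for 48 hours.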 A number with no mark means an inactive call. The source made the active and inactive calls. The calls were made as follows: active = growth percent below 10; inactive = the rest.

Consider `Nc1c(Cl)cc(/C=C2\C=Cc3ccccc32)cc1Cl`, for which the growth was 100% with HCT-15 colon; 97.6% in the test on HT29 colon; 86.1% in the test with SNB-75 CNS; 114% in the test with SNB-19 CNS; 108% with U251 CNS; 90.6% in the test on PC-3 prostate. Also, the growth in the test with SK-MEL-5 melanoma was 105%; in the test with UACC-62 melanoma, 106%; with LOX IMVI melanoma it was 89.7%; in the test on SK-MEL-28 melanoma, 114%; in the test on SK-MEL-2 melanoma, 120%; with EKVX NSCLC, 94.2%. The growth in the test with SN12C renal was 113%; with UO-31 renal it was 95.7%; with TK-10 renal it was 107%; with ACHN renal, 101%; in the test with CAKI-1 renal it was 110%; with A498 renal, 97.6%. In addition, the results for the growth with CCRF-CEM leukemia and in the test with MOLT-4 leukemia were 106% and 98.7%, respectively.
Take `CC[C@@H](C(=O)[C@@H](C)[C@@H](O)[C@H](C)[C@@H]1O[C@@H]([C@@H](CC)C(=O)ONC(=O)c2ccccc2O)CC[C@@H]1C)C1O[C@]2(C=CC(=O)[C@]3(CC[C@@](C)([C@H]4CC[C@](O)(CC)[C@H](C)O4)O3)O2)[C@H](C)C[C@@H]1C` (stereo not given in full): the growth was 44.5% in the test with HCT-15 colon; 33.9% in the test on HT29 colon; 64.3% in the test with SNB-75 CNS; 48.4% in the test on SNB-19 CNS; 32.1% in the test on U251 CNS; 31.3% in the test with PC-3 prostate. The growth is 11% in the test with SK-MEL-5 melanoma; 63.3% with UACC-62 melanoma; 45.4% with LOX IMVI melanoma; 73.3% in the test with SK-MEL-28 melanoma; 76.9% with SK-MEL-2 melanoma; 45.2% in the test on EKVX NSCLC. The growth in the test on SN12C renal was 24.1%; with UO-31 renal, 36.9%; with TK-10 renal it was 75.8%; with ACHN renal it was 50.2%; with CAKI-1 renal, 39.2%; with A498 renal, 36.4%. Moreover, the growth with CCRF-CEM leukemia is 36.6%; in the test on MOLT-4 leukemia, 45.1%.
In the case of `COc1cc2c(cc1OCCCN1CCN(C(=S)SCCC(C#N)(c3ccccc3)c3ccccc3)CC1)N=C[C@@H]1CCCN1C2=O`, the growth with HCT-15 colon is -89.5% (active); with HT29 colon, -89.3% (active); in the test on SNB-75 CNS, -91.5% (active); with SNB-19 CNS, -44.4% (active); with U251 CNS, -95.7% (active); in the test with PC-3 prostate, -34.9% (active). Besides, the growth in the test on SK-MEL-5 melanoma was -100% (active); with UACC-62 melanoma, -72% (active); with LOX IMVI melanoma it was -100% (active); in the test on SK-MEL-28 melanoma, -82.6% (active); in the test on SK-MEL-2 melanoma, -80% (active); in the test with EKVX NSCLC it was -95.6% (active). For the same compound, the growth was -43.9% (active) in the test on SN12C renal; 4.62% (active) in the test with UO-31 renal; -59.7% (active) with TK-10 renal; -46.1% (active) in the test on ACHN renal; -44.1% (active) in the test on CAKI-1 renal; -100% (active) in the test with A498 renal. Also, the values for the growth in the test with CCRF-CEM leukemia and with MOLT-4 leukemia were -35% (active) and -8.92% (active), respectively.
Consider `COc1ccc(C(=O)C/C(=C\c2ccc(O)c(OC)c2)C(=O)NN)cc1`, for which the growth in the test on HCT-15 colon is 64.2%; in the test on HT29 colon it was 102%; in the test with SNB-75 CNS, 99.6%; with SNB-19 CNS, 85%; in the test on U251 CNS it was 84.9%; in the test on PC-3 prostate, 67.3%. Moreover, the growth in the test with SK-MEL-5 melanoma is 75%; with UACC-62 melanoma it was 75.8%; in the test on LOX IMVI melanoma, 82.2%; in the test on SK-MEL-28 melanoma, 75.6%; with SK-MEL-2 melanoma, 90.8%; with EKVX NSCLC, 94%. Besides, the growth is 89% in the test on SN12C renal; 67.9% in the test on UO-31 renal; 111% in the test with TK-10 renal; 85.4% in the test on ACHN renal; 77.9% in the test on CAKI-1 renal; 105% in the test on A498 renal. Moreover, the growth is 73.8% in the test with CCRF-CEM leukemia and 87.5% in the test on MOLT-4 leukemia.
Consider `COc1ccc(C(O)c2cc3c(N)c(C(=O)Nc4cccc5ccccc45)sc3nc2C)cc1` (stereo not given), for which the growth in the test on HCT-15 colon is 6.45% (active); with HT29 colon, 6.41% (active); in the test with SNB-75 CNS it was 32.5%; in the test on SNB-19 CNS it was 25%; in the test on U251 CNS it was 20.1%; in the test with PC-3 prostate it was 14.1%. Also, the growth with SK-MEL-5 melanoma is -47.4% (active); in the test with UACC-62 melanoma, 18.6%; with LOX IMVI melanoma it was 19.1%; with SK-MEL-28 melanoma, 57.6%; in the test on SK-MEL-2 melanoma, 35.8%; with EKVX NSCLC it was 41.8%. Besides, the growth in the test with SN12C renal was 14.4%; in the test on UO-31 renal it was 25.8%; with TK-10 renal, 63.8%; in the test on ACHN renal, 22%; in the test with CAKI-1 renal, 15.5%; with A498 renal, -13.1% (active). For the same compound, the growth was 13.2% in the test with CCRF-CEM leukemia and 10.9% in the test on MOLT-4 leukemia.
On to `CN(C)c1ccc([C@@H](C(=O)Nc2cccc([N+](=O)[O-])c2)N(C(=O)c2cc3ccccc3[nH]2)c2cccc([N+](=O)[O-])c2)cc1`, for which the growth in the test with HCT-15 colon is 103%; in the test with HT29 colon it was 101%; in the test with SNB-75 CNS, 78.2%; in the test on SNB-19 CNS, 97.8%; with U251 CNS, 88.8%; in the test with PC-3 prostate, 82.7%. Moreover, the growth is 97.7% with SK-MEL-5 melanoma; 86.7% in the test with UACC-62 melanoma; 88% in the test on LOX IMVI melanoma; 112% in the test with SK-MEL-28 melanoma; 113% in the test with SK-MEL-2 melanoma; 90.7% with EKVX NSCLC. The growth with SN12C renal was 97.8%; with UO-31 renal, 67.6%; with TK-10 renal, 117%; in the test with ACHN renal, 93.3%; in the test with CAKI-1 renal, 92.5%; in the test on A498 renal it was 70.5%. Also, the growth in the test on CCRF-CEM leukemia is 96.1%; in the test with MOLT-4 leukemia, 92%.
For `CCOc1ccc(NC(=O)Nc2ccc(OCC)cc2)cc1`, the growth in the test on HCT-15 colon is 106%; in the test on HT29 colon it was 107%; with SNB-75 CNS, 106%; in the test on SNB-19 CNS, 107%; with U251 CNS, 99.8%; in the test on PC-3 prostate, 100%. Also, the growth in the test with SK-MEL-5 melanoma was 104%; with UACC-62 melanoma, 105%; in the test with LOX IMVI melanoma, 98.3%; in the test on SK-MEL-28 melanoma it was 101%; in the test on SK-MEL-2 melanoma, 121%; in the test with EKVX NSCLC, 108%. Further, the growth was 104% with SN12C renal; 95.2% in the test on UO-31 renal; 107% in the test with TK-10 renal; 116% in the test on ACHN renal; 103% with CAKI-1 renal; 104% in the test with A498 renal. Moreover, the values for the growth in the test on CCRF-CEM leukemia and with MOLT-4 leukemia were 107% and 99.3%, respectively.

The record behind these values is PubChem BioAssay (NCI).
